Assay results published in PubChem BioAssay AID1159606 (Sanford-Burnham Center for Chemical Genomics, 2016).
Out of some 360,000 compounds screened, about 7,300 (2%) were called active. Only a selection was taken, and actives are over-represented in it overall. Values without a mark were called inactive. Rule as the data show it: active = inhibition above about 50%; inactive = the rest.

Experiment: blockers of TWEAK-induced Fn14 reporter activity – luciferase reporter cells, uHTS, primary screen (AID 1159606)
Conditions: TWEAK-stimulated Fn14 reporter cells, luciferase luminescence, 8 h; at 10 µM; active compounds read high

Compared with CCCCc1ccc(NS(=O)(=O)c2cccc(C(=O)N3CCCN(C)CC3)c2)cc1, CCCCN1C(=O)C(CC(=O)NCc2cccs2)CC(C(=O)N2CCCCCC2)=C1C (stereo not drawn) is lower in inhibition: 13.3% for the first, -6.58% for the second.

Compared with CN(C)/C=C/c1c(C#N)c(=O)ncn1Cc1ccccc1, O=c1c2c(ncn1Cc1ccccc1)nc1n2CCC1 is lower in inhibition: 1.93% for the first, -3.28% for the second.

First: C#Cc1cc(N2CCN(C(=O)c3ccoc3)CC2)n2nc(-c3cccc(Cl)c3)cc2n1
Second: O=C(c1ccccc1)N1CCN(C(=O)c2cc3nc(-c4ccccc4)cc(C(F)(F)F)n3n2)CC1
The inhibition of the first is lower: -13.9% for the first, 12% for the second.

First: CCC(Sc1nncn1C)C(=O)Nc1nnc(-c2ccc(Cl)cc2)s1 (stereo not drawn)
Second: CN(C(=O)Nc1ccc(Cl)cc1)n1cnc2ccccc2c1=O
The inhibition of the first is higher: 2.15% for the first, 1.4% for the second.

Compared with Cc1cc(C(=O)OCC(=O)Nc2ccc(F)c(F)c2)c(C)o1, Cc1cccc(CN2CCC(CNC(=O)Nc3ccc(F)c(Cl)c3)CC2)c1 is higher in inhibition: -6.41% for the first, 10.9% for the second.

Compared with CCOc1ccc(S(=O)(=O)NCC2CCCO2)cc1 (stereo not drawn), O=S(=O)(NCC1CCCO1)c1ccc2ccccc2c1 (stereo not drawn) is higher in inhibition: -13.5% for the first, -2.08% for the second.

First: CC1CCCC(C)N1C(=O)COC(=O)c1ccccc1C(=O)c1ccccc1 (stereo not drawn)
Second: CC(C)(C)C(=O)c1c(N)[nH]c(C(=O)c2ccccc2)c1-c1ccc(F)cc1
The inhibition of the first is higher: 3.29% for the first, -3.63% for the second.

Going from Cc1ncoc1C(=O)N1CCCC(C(=O)c2ccc3c4c(cccc24)CC3)C1 (stereo not drawn) to COC(=O)c1cccc(C(=O)N2CCCC(Nc3ccc4c(c3)OCCO4)C2)c1 (stereo not drawn), the inhibition rises from -10.9% to 13.2%.

First: CCC1(c2ccccc2)NC(=O)N(CC(=O)c2ccc3c(c2)OCO3)C1=O (stereo not drawn)
Second: O=C(CN1CCN(c2ccccc2F)CC1)c1ccc2c(c1)OCO2
The inhibition of the first is higher: 1.98% for the first, -7.75% for the second.

Compared with NC(=O)c1nnsc1-c1ccc(-c2snnc2C(N)=O)cc1, CCCCNC(=O)CSc1nc2ccc(NC(=O)CSc3nnc(N)s3)cc2s1 is higher in inhibition: 16.3% for the first, 23.8% for the second.

Compared with CCc1ccccc1N1CN(Cc2ccco2)CNC1=S, CCCCN(C(C)=O)c1ccc2c(c1)C1CC2CCN1Cc1ccccc1 (stereo not drawn) is higher in inhibition: -34% for the first, -18% for the second.

Compared with CC(C)C(NC(=O)C1CCC(C(C)(C)C)CC1)C(=O)NCCCN1CCCCC1 (stereo not drawn), Cc1ccccc1NC(=O)NC1(C(=O)N2CCCC2)CCCCC1 is higher in inhibition: -11.2% for the first, -3.42% for the second.

Going from COC(=O)c1cc(Oc2ccc(S(=O)(=O)N3CCOCC3)cc2[N+](=O)[O-])cc(C(=O)OC)c1 to Cc1cc(S(=O)(=O)N2CCOCC2)ccc1OCC(=O)N1CCOCC1, the inhibition rises from 3.34% to 3.41%.

First: COCCN(C(=O)C(C)N1C(=O)c2ccccc2C1=O)c1c(N)n(CC(C)C)c(=O)[nH]c1=O (stereo not drawn)
Second: CC(C)(C)c1nc2ccccc2c(=O)n1N1C(=O)c2ccccc2C1=O
The inhibition of the first is lower: 2.19% for the first, 20.8% for the second.

First: CC/C(O)=C1\C(=O)CC(C)(C)CC1=NCCc1nc2ccccc2[nH]1
Second: CCCc1nn(C)c2c(=O)[nH]c(-c3cc(S(N)(=O)=O)ccc3OCC)nc12
The inhibition of the first is higher: 4.19% for the first, -1.76% for the second.

Compared with CC1(C)O[C@@H]2CC3C4C[C@H](F)C5=CC(=O)C=CC5(C)C4C(O)CC3(C)[C@]2(C(=O)CO)O1 (stereo partly drawn), C[C@@H]1CC2=C(C(=O)OC(C)(C)O2)[C@@H](C2CC2)O1 is higher in inhibition: -4.61% for the first, 4.57% for the second.

First: COc1ccc(C(=O)NCC[N+](C)(C)C)cc1
Second: COc1ccc(NC(=S)NC2CCS(=O)(=O)C2)cc1 (stereo not drawn)
The inhibition of the first is higher: 7.64% for the first, -0.47% for the second.

First: CS(=O)(=O)N(CC(=O)N/N=C/c1ccccn1)c1ccc(Oc2ccccc2)cc1
Second: Cc1nc(CNS(=O)(=O)c2ccc(Oc3ccccc3)cc2)cs1
The inhibition of the first is lower: 4.09% for the first, 23.5% for the second.

Going from Clc1ccc(Cn2ncc3c(NCc4cccnc4)ncnc32)cc1 to c1ccc(CNc2ncnc3[nH]ncc23)cc1, the inhibition falls from 31.4% to 2.58%.

Compared with O=C(Cc1ccc(Cl)cc1)NC1CCS(=O)(=O)C1 (stereo not drawn), O=C(CSc1ccccc1F)NC1CCS(=O)(=O)C1 (stereo not drawn) is higher in inhibition: -0.04% for the first, 2.35% for the second.

Compared with CC(C)C(=O)NC(NC(=S)NC1CCS(=O)(=O)C1)C(Cl)(Cl)Cl (stereo not drawn), CNC(=O)c1c(NC(NC(=O)c2ccco2)C(=O)c2ccc(Cl)cc2)sc2c1CCCC2 (stereo not drawn) is lower in inhibition: 25.4% for the first, -9.64% for the second.

Compared with Cc1ccc(NC2CCCN(C(=O)CCC3(C)CC3)C2)cc1C (stereo not drawn), Cc1cccc(NC(=O)CCN2CC(C)CC(C)C2)c1 (stereo not drawn) is higher in inhibition: -13.8% for the first, -9.11% for the second.

First: CSc1ccc(/C=C2\NC(=O)NC2=O)cc1
Second: Cc1ccc(C)c(Cn2nnc3c(=O)[nH]c(C(=O)Nc4ccc(F)cc4)nc32)c1
The inhibition of the first is lower: -11.1% for the first, -5.18% for the second.

Going from CNC(=O)C1CCN(S(=O)(=O)c2c(C)noc2/C=C/c2cccc(C)c2)CC1 to Cc1noc(/C=C/c2ccco2)c1S(=O)(=O)N1CCC(C(=O)N2CCc3ccccc32)CC1, the inhibition rises from -21.5% to 6.06%.

Going from Oc1cc(O)c2c(c1)OC(c1ccc(O)c(O)c1)C(O)C2 (stereo not drawn) to CC(=O)C1C(c2ccc(Cl)cc2)c2c(n[nH]c2C)CC1(C)O (stereo not drawn), the inhibition falls from -8.69% to -9.34%.

First: Clc1ccc(-c2cccc3nccn23)cc1
Second: CC(C)c1ccc(OCC(O)Cn2cnc3ccccc32)cc1 (stereo not drawn)
The inhibition of the first is higher: -3.21% for the first, -16.5% for the second.

First: CCCCNC(=O)OCCSCCS(=O)(=O)c1ccc(Cl)cc1
Second: CCCCNC(=O)CSc1nc2ccc(NC(=O)CSc3nnc(COc4ccccc4C)n3C)cc2s1
The inhibition of the first is higher: -5.78% for the first, -37.4% for the second.

First: Cc1cccc(NC(=O)Cn2cc(C(=O)c3ccco3)c3ccccc32)c1
Second: c1ccc2c(C[n+]3csc4ccccc43)cccc2c1
The inhibition of the first is higher: -6.45% for the first, -11.1% for the second.

First: CC(C)CN(CC(C)C)CC(O)CN(c1ccccc1)S(=O)(=O)c1ccccc1[N+](=O)[O-] (stereo not drawn)
Second: O=C(C(c1ccccc1)c1ccccc1)N1CCN(CC(O)COc2ccccc2)CC1 (stereo not drawn)
The inhibition of the first is higher: 16% for the first, 3.97% for the second.

For COc1ccc([C@H]2CC(=O)C[C@@H](CCn3cc(CC4CCCC4)nn3)O2)cc1, the inhibition was 7.34%.

For CN(C)c1ccnc2sc3c(=O)n(Cc4ccccc4)cnc3c12, the inhibition was 69.3% (active).
In the case of O=C(c1ccccc1)N1CCN(c2cc(-c3ccccc3)nc3cc(-c4cccc(Cl)c4)nn23)CC1, the inhibition is reported as 50.7% (active).
With O=S(=O)(NCC1CCCO1)c1cnc(Cl)c(Cl)c1 (stereo not drawn) the inhibition was 61.4% (active).
In the case of O=C(CCN1CCc2ccccc2C(O)(c2ccccc2)C1)c1ccc2c(c1)OCCO2 (stereo not drawn), the inhibition is reported as 60.1% (active).
With Cc1cc(C(=O)COc2ccccc2[N+](=O)[O-])c(C)n1-c1cccc(S(=O)(=O)N2CCOCC2)c1 the inhibition was 82.7% (active).
In the case of Brc1ccc2ncnc(NCc3cccnc3)c2c1, the inhibition is reported as 62.2% (active).
With O=S1(=O)CCC(NC(=S)SCc2ccccc2Br)C1 (stereo not drawn) the inhibition was 54.2% (active).
With CCCSC(=S)NC1CCS(=O)(=O)C1 (stereo not drawn) the inhibition was 78.9% (active).
In the case of Cc1noc(/C=C/c2ccco2)c1S(=O)(=O)N1CCC(C(=O)Nc2ccc(Cl)cn2)CC1, the inhibition is reported as 51% (active).
With Cc1cccc(CS(=O)(=O)c2ncc(Cl)c(C(=O)Nc3ccc(F)cc3)n2)c1 the inhibition was 77% (active).
In the case of Cc1cccc(NC(=O)c2nc(S(=O)(=O)Cc3ccccc3)ncc2Cl)c1, the inhibition is reported as 75.7% (active).
In the case of CN(c1ccc2nc3ccccc3c(=O)n2n1)C1CCCCC1, the inhibition is reported as 105% (active).
In the case of Nc1nnc(SCC(=O)Nc2ccc3nc(SCC(=O)Nc4ccccc4)sc3c2)s1, the inhibition is reported as 86.4% (active).
For OC(CN=c1sc2ccccc2n1CC(O)COc1ccccc1)COc1ccccc1 (stereo not drawn), the inhibition was 70.7% (active).
